Measurements taken from PubChem BioAssay (Tox21).
Values joined by “and” are separate entries in the source; they are usually repeats but may differ in a detail not shown here. Identical values can stand only once. Results filed as inconclusive are left out. Where a call stands in place of a potency, no number is given. The source holds several records for some structures; these can differ, active in one and inactive in another. Active and inactive are the calls of the source. Unless noted, calls come from the whole dose curve; as a rule, active = well fitted curve in the direction sought with a large enough effect in the repeat runs; inconclusive = weak or mixed curves; inactive = no such curve, though single readings can be large; an effect the other way counts as inactive or inconclusive.

What was measured:
[1] = qHTS assay to identify small molecule agonists of the peroxisome proliferator-activated receptor delta (PPARd) signaling pathway - cell viability counter screen (AID 743211); note: nearly all actives have a fitted effect of over 55% in size; note: potency is the fitted concentration of half-maximal effect
Outline: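 qHTS cell viability: PPARd-bla HEK293H; 17 h cpd, 37C; CellTiter-Glo, luminescence at 30 min RT.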

[2] = target: Peroxisome proliferator-activated receptor delta (Homo sapiens) (UniProt Q03181); assay: qHTS assay to identify small molecule agonists of the peroxisome proliferator-activated receptor delta (PPARd) signaling pathway (AID 743212; calls by dose curve;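 note: HEK293H cells with PPARd UAS beta-lactamase reporter GeneBLAzer system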)
Chain of Peroxisome proliferator-activated receptor delta (Homo sapiens) (Q03181 whole entry, looked up): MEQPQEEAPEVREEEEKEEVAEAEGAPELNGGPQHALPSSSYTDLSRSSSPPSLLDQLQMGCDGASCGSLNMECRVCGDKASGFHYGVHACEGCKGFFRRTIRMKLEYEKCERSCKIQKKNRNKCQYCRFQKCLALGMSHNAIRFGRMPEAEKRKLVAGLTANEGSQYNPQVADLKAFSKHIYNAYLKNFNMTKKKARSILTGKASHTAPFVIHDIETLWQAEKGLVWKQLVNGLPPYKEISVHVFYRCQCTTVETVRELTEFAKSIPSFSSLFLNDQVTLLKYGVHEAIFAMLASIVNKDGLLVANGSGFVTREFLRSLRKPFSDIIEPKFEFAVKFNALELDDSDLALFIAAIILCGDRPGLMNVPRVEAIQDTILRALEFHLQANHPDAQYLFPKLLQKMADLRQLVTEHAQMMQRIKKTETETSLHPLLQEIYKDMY
Outline: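 Beta-lactamase reporter read by fluorescence (LiveBLAzer B/G FRET, 2 h, room temperature). Test agents, in DMSO, incubated at 37 C with PPARd-bla HEK293H cells.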

[3] = qHTS assay to identify small molecule antagonists of the peroxisome proliferator-activated receptor delta (PPARd) signaling pathway - cell viability counter screen (AID 743213); note: nearly all actives have a fitted effect of over 50% in size; note: potency is the fitted concentration of half-maximal effect
Outline: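 HEK293H cells with the PPARd UAS-bla reporter, co-treated 17 h at 37 C with compounds and L165041 (300 nM final), were lysed with CellTiter-Glo. Luminescence indicated viable cell content.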

[4] = target: Peroxisome proliferator-activated receptor delta (Homo sapiens) (UniProt Q03181); assay: qHTS assay to identify small molecule antagonists of the peroxisome proliferator-activated receptor delta (PPARd) signaling pathway (AID 743215; active = well fitted inhibition curve with a large enough effect in the signal ratio in the repeat runs, not every such curve was filed as active; the % refers to the signal ratio;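 note: cells stimulated with agonist L165041 at 300 nM final during compound exposure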; note: potency is the fitted concentration of half-maximal effect)
Outline: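 Agonist L165041 (300 nM final) added with compound to PPARd-bla HEK293H UAS-bla reporter cells; 17 h incubation at 37 C. Read-out: LiveBLAzer FRET substrate, 2 h at room temperature, fluorescence intensity.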

[5] = qHTS assay to identify small molecule agonists of the farnesoid-X-receptor (FXR) signaling pathway - cell viability counter screen (AID 743218); note: nearly all actives have a fitted effect of over 45% in size; note: potency is the fitted concentration of half-maximal effect
Outline: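 Viability counter screen in the same wells: CellTiter-Glo luminescence, 30 min room-temperature incubation, measured after the beta-lactamase read. Cells were GeneBLAzer FXR-UAS-bla HEK 293T, compound-treated 16 h at 37C.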

[6] = qHTS assay to identify small molecule antagonists of the farnesoid-X-receptor (FXR) signaling pathway - cell viability counter screen (AID 743221; active = well fitted cell-killing curve with a large enough effect in the repeat runs, not every such curve was filed as active; note: nearly all actives have a fitted effect of over 50% in size; note: potency is the fitted concentration of half-maximal effect)
Outline: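 After a 5 h settling period, FXR-bla HEK 293T cells receive compound and chenodeoxycholic acid (50 uM final) and incubate 16 h at 37 C; CellTiter-Glo luminescence, read after 30 min at room temperature, reports cell viability.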

[7] = target: Vitamin D3 receptor (Homo sapiens) (UniProt P11473); assay: qHTS assay to identify small molecule agonists of the vitamin D receptor (VDR) signaling pathway (AID 743222; calls by dose curve)
Chain of Vitamin D3 receptor (Homo sapiens) (P11473 whole entry, looked up): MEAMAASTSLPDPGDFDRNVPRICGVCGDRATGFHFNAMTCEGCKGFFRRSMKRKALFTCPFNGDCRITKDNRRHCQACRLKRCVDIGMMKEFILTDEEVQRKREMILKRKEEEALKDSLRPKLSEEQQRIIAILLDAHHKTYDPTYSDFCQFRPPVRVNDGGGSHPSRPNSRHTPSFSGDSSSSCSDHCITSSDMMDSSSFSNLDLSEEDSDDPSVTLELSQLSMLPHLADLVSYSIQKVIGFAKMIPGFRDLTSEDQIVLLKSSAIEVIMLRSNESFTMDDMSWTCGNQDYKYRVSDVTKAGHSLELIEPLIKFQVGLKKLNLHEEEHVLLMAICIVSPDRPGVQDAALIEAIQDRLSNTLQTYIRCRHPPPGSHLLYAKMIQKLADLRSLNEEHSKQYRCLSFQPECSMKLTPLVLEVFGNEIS
Outline: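 Agonist mode, beta-lactamase reporter: fluorescence from LiveBLAzer B/G FRET substrate (2 h, room temperature) read after 16 h compound treatment at 37 C of VDR-bla cells, which were pre-incubated 4 h after seeding.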

[8] = target: Vitamin D3 receptor (Homo sapiens) (UniProt P11473); assay: qHTS assay to identify small molecule antagonists of the vitamin D receptor (VDR) signaling pathway (AID 743223; active = well fitted inhibition curve with a large enough effect in the signal ratio in the repeat runs, not every such curve was filed as active; the % refers to the signal ratio; note: potency is the fitted concentration of half-maximal effect)
Outline: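 Reporter line VDR-bla; stimulus 1alpha,25-(OH)2 vitamin D3, 3 nM final; compound co-addition, 16 h 37C/5% CO2; LiveBLAzer B/G substrate 2 h RT; fluorescence intensity.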

[9] = qHTS assay to identify small molecule agonists of the vitamin D receptor (VDR) signaling pathway - cell viability counter screen (AID 743224); note: nearly all actives have a fitted effect of over 50% in size; note: potency is the fitted concentration of half-maximal effect
Outline: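 Counter screen run in the same wells as the VDR-bla reporter assay: CellTiter-Glo luminescence, 30 min at room temperature, after 16 h compound treatment at 37C of cells pre-plated for 4 h.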

[10] = qHTS assay to identify small molecule antagonists of the vitamin D receptor (VDR) signaling pathway - cell viability counter screen (AID 743225); note: nearly all actives have a fitted effect of over 50% in size; note: potency is the fitted concentration of half-maximal effect
Outline: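 Parallel cytotoxicity test: VDR-UAS-bla HEK 293T, 3 nM (final) 1-alpha,25-dihydroxyvitamin D3 with test compound, 16 h, 37C. Endpoint is CellTiter-Glo luminescence in the same wells.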

[11] = qHTS assay to identify small molecule agonists of the NFkB signaling pathway - cell viability counter screen (AID 1159515; calls by dose curve; note: nearly all actives have a fitted effect of over 55% in size; note: potency is the fitted concentration of half-maximal effect)
Outline: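 Read by CellTiter-Glo luminescence (30 min, room temperature) in the wells also used for the beta-lactamase FRET read. ME-180 NFkB-bla cells at 2,000 per well were plated overnight, then exposed to compound for 5 hr at 37 C.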

[12] = qHTS assay to identify small molecule agonists of the endoplasmic reticulum stress response signaling pathway (AID 1159516; active = well fitted activation curve with a large enough effect in the signal ratio in the repeat runs, not every such curve was filed as active; the % refers to the signal ratio)
Outline: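 Ratiometric FRET readout (405 nm excitation; 460 and 530 nm emission) of a beta-lactamase gene driven by the ER stress response element, after 2 hr substrate loading. HeLa ESRE-bla cells were seeded overnight and treated with compounds for only 5 hr at 37 C.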

[13] = qHTS assay to identify small molecule agonists of the endoplasmic reticulum stress response signaling pathway - cell viability counter screen (AID 1159517; calls by dose curve; note: nearly all actives have a fitted effect of over 50% in size; note: potency is the fitted concentration of half-maximal effect)
Outline: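 Cytotoxicity of test compounds toward ESRE-bla HeLa cells was assessed after 5 hr exposure. The luminescent CellTiter-Glo signal was measured 30 min after reagent addition.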

[14] = qHTS assay to identify small molecule antagonists of the retinoid-related orphan receptor gamma (ROR-gamma) signaling pathway - cell viability counter screen (AID 1159520); note: nearly all actives have a fitted effect of over 50% in size; note: potency is the fitted concentration of half-maximal effect
Outline: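 Tet-on ROR gamma CHO cells (1,000/well) were plated 4 hr, given compounds in DMSO for 2 hr at 37 C, then induced with 1 uM final doxycycline for 16 hr. Viability was read as ATP by CellTiter-Glo luminescence after 30 min.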

[15] = qHTS assay to identify small molecule agonists of the AP-1 signaling pathway (AID 1159526; calls by dose curve)
[16] = target: Retinoic acid receptor RXR-alpha (Homo sapiens) (UniProt P19793); assay: qHTS assay to identify small molecule agonists of the RXR signaling pathway (AID 1159527; calls by dose curve; note: nearly all actives have a fitted effect of over 35% in size)
Chain of Retinoic acid receptor RXR-alpha (Homo sapiens) (P19793 whole entry, looked up): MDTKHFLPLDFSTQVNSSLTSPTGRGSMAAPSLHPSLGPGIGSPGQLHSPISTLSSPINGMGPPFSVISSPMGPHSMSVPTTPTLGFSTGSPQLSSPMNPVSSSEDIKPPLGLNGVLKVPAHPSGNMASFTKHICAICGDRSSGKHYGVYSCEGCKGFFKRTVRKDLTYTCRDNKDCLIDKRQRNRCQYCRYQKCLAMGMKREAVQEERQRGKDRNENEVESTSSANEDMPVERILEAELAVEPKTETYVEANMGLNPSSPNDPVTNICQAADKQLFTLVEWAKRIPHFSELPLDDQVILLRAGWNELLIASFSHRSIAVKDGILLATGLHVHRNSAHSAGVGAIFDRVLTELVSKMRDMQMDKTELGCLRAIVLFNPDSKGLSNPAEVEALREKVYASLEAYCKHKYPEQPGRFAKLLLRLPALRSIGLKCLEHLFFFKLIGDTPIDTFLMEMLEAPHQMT
Outline: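 16 hr incubation of compound-treated RXR-alpha-UAS-bla HEK 293T cells (2% charcoal-stripped FBS, 37 C) preceded a 2 hr room-temperature LiveBLAzer FRET substrate step and blue/green fluorescence measurement.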

[17] = qHTS assay to identify small molecule agonists of the AP-1 signaling pathway - cell viability counter screen (AID 1159525; calls by dose curve; note: nearly all actives have a fitted effect of over 55% in size; note: potency is the fitted concentration of half-maximal effect)
Outline: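 Each titration point was normalised to DMSO and tetra n-octyl ammonium bromide controls. The read was Cell Titer Glo luminescence after 30 min at RT, following 5 h compound exposure of ME-180 AP-1-bla cells at 37 °C.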

[18] = target: Bile acid receptor (Homo sapiens) (UniProt Q96RI1); assay: qHTS assay to identify small molecule antagonists of the farnesoid-X-receptor (FXR) signaling pathway (AID 743217; active = well fitted inhibition curve with a large enough effect in the signal ratio in the repeat runs, not every such curve was filed as active; the % refers to the signal ratio)
Chain of Bile acid receptor (Homo sapiens) (Q96RI1 whole entry, looked up): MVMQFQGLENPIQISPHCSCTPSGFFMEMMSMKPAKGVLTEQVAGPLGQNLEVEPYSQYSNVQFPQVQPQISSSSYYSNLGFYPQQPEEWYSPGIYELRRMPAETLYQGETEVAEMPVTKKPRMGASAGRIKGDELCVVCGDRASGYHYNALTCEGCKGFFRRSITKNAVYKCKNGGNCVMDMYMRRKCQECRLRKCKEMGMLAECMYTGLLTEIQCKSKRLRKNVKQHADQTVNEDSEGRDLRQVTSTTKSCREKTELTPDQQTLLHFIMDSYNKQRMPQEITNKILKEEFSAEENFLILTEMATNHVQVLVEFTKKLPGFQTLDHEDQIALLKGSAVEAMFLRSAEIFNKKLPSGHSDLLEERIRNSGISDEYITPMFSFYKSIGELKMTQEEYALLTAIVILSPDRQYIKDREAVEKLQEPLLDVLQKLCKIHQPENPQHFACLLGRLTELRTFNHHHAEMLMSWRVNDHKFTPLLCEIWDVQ
Outline: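 Antagonist mode: chenodeoxycholic acid at 50 uM final stimulates a UAS-driven beta-lactamase reporter in HEK 293T FXR-bla cells during 16 h, 37C compound exposure. Read-out is FRET substrate fluorescence after 2 h at room temperature.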

[19] = target: Nuclear receptor ROR-gamma (Homo sapiens) (UniProt P51449); assay: qHTS assay to identify small molecule antagonists of the retinoid-related orphan receptor gamma (ROR-gamma) signaling pathway (AID 1159521; note: nearly all actives have a fitted effect of over 50% in size; note: potency is the fitted concentration of half-maximal effect)
Outline: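 Decreased RORE-driven luciferase luminescence indicates antagonism. Tet-on RORγ CHO cells received compound, then 1 uM final doxycycline 2 h later; signal read after 16 h incubation.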

[20] = target: Bile acid receptor (Homo sapiens) (UniProt Q96RI1); assay: qHTS assay to identify small molecule agonists of the farnesoid-X-receptor (FXR) signaling pathway (AID 743220; active = well fitted activation curve with a large enough effect in the signal ratio in the repeat runs, not every such curve was filed as active; the % refers to the signal ratio)
Outline: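 FXR-UAS-bla HEK 293T cells carrying a UAS-driven beta-lactamase reporter were plated for 5 h at 37C/5% CO2, then exposed to DMSO-dissolved Tox21 10K compounds for 16 h at 37C. A LiveBLAzer B/G FRET substrate was loaded for 2 h at room temperature before fluorescence reading.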

SMILES	Potency [1]	Potency [2]	Potency [3]	Potency [4]	Potency [5]	Potency [6]	outcome [7]	Potency [8]	Potency [9]	Potency [10]	Potency [11]	Potency [12]	Potency [13]	Potency [14]	outcome [15]	Potency [16]	Potency [17]	Potency [18]	Potency [19]	Potency [20]
CCOP(=S)(OCC)SCSC(C)(C)C	inactive	inactive	inactive	inactive	inactive	inactive	inactive	inactive	inactive	inactive	inactive	inactive	inactive	inactive	inactive	inactive	–	–	–	–
CCCCCCCCCC(CC)c1ccc(S(=O)(=O)O)cc1 (stereo unspecified)	–	–	–	–	–	–	–	–	–	–	48.9 µM (active) and 21.3 µM (active)	–	inactive and 21.3 µM (active) and 21.9 µM (active)	inactive	–	–	49.5 µM (active) [middle of 4 runs]	–	–	–
C=CC(=O)OCC(CC)(COC(=O)C=C)COC(=O)C=C	11 µM (active)	–	–	12.6 µM (active)	inactive and 13.8 µM (active)	inactive and 43.6 µM (active)	inactive	6.92 µM (active)	20 µM (active) and 11 µM (active)	20 µM (active) and 17.4 µM (active)	inactive	inactive	inactive and 24.5 µM (active)	–	–	–	–	inactive	3.15 µM (active) and 6.86 µM (active)	–
OCCOCCO	inactive	inactive	inactive	inactive	inactive	inactive	inactive	inactive	inactive	inactive	inactive	inactive	inactive	inactive	inactive	–	–	inactive	inactive	inactive
CCC(=O)Nc1ccc(Cl)c(Cl)c1	inactive	–	inactive	–	inactive	inactive	inactive	inactive	inactive	inactive	inactive	inactive	inactive	inactive	inactive	inactive	–	–	–	–
CCC[CH2][Sn]([Cl])([Cl])[CH2]CCC	198 nM (active) and 61.6 nM (active)	–	556 nM (active) and 155 nM (active)	–	140 nM (active) and 24.5 nM (active)	222 nM (active) and 123 nM (active)	–	–	249 nM (active) and 77.6 nM (active)	1.11 µM (active) and 275 nM (active)	3.13 µM (active) and 2.45 µM (active)	–	125 nM (active) and 38.9 nM (active)	155 nM (active) and 122 nM (active)	–	–	–	–	77.9 nM (active) and 96.9 nM (active)	–
Clc1cccc(C(Cl)(Cl)Cl)n1	inactive	–	inactive	–	–	inactive	–	–	inactive	inactive	inactive	inactive	inactive	inactive	inactive	inactive	–	inactive	inactive	inactive
O=[N+]([O-])c1ccc(Nc2ccccc2)cc1	inactive and 49 µM (active)	–	inactive	–	–	inactive	inactive	–	inactive	inactive and 49 µM (active)	inactive and 43.6 µM (active)	inactive	inactive and 54.9 µM (active)	inactive	inactive	–	inactive	–	–	–
Oc1ccc(Cl)cc1Cc1ccccc1	54.9 µM (active)	inactive	44.2 µM (active) and inactive	inactive	60.5 µM (active) and inactive	inactive	–	–	inactive	–	54.9 µM (active) and 49.6 µM (active)	inactive	49 µM (active) and inactive	61.1 µM (active) and inactive	–	–	54.9 µM (active) and 44.2 µM (active)	–	–	–
N#Cc1c(Cl)c(Cl)c(Cl)c(C#N)c1Cl	6.79 µM (active) and 6.92 µM (active)	–	15.2 µM (active) and 5.49 µM (active)	–	21.5 µM (active) and 15.5 µM (active)	24.1 µM (active) and 21.9 µM (active)	–	–	1.91 µM (active) and 1.95 µM (active)	6.79 µM (active) and 8.71 µM (active)	inactive	–	5.39 µM (active) and 5.49 µM (active)	1.51 µM (active) and 864 nM (active)	–	–	7.76 µM (active)	–	1.9 µM (active) and 1.22 µM (active)	–
CCCCCCCCCc1ccc(O)cc1	inactive	–	inactive	inactive	inactive	inactive	–	inactive	–	inactive	inactive	inactive	inactive	61.8 µM (active) and inactive	–	–	–	–	–	–
CNC(=O)Oc1cccc2c1OC(C)(C)C2	inactive	inactive	–	inactive	inactive	inactive	–	inactive	inactive	inactive	inactive	inactive	inactive	inactive	inactive	inactive	inactive	–	–	–
CC(C)Nc1nc(Cl)nc(NC(C)C)n1	inactive	inactive	inactive	inactive	–	inactive	inactive	inactive	inactive	inactive	inactive	inactive	inactive	inactive	inactive	inactive	inactive	–	–	–
